High-throughput results as filed in PubChem.
A selection: hits, their analogues and other compounds. The true share with any hit is near 12%.
BAZ2B inh = qHTS Assay for Inhibitors of BAZ2B; AlphaScreen BAZ2B-H3K14Ac peptide displacement; Bromodomain adjacent to zinc finger domain protein 2B (Homo sapiens), Q9UIF8; AID 504333, 2011; 360,000 tested, 4.4% active; Potency, µM (series often up to 114 µM), inactives show at the highest dose activity change, negative = inhibition, most hits filed as inhibitors; also: % is scaled to controls: 0 for no effect and ±100 for the full control effect; nearly all actives have a fitted effect of over 60% in size
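BAZ2B 50 nM plus b-H3(5-23)K14Ac 50 nM, PBS pH 7.4/0.01% Tween-20, 30 min RT; compound added (max 110 uM), 30 min RT; streptavidin donor/Ni-chelate acceptor beads 10 ug/mL final, 20 min dark; AlphaScreen read.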
Sfp inh = qHTS Assay for Inhibitors of Bacillus subtilis Sfp phosphopantetheinyl transferase (PPTase); Biochemical Sfp PPTase activity, qHTS; Potency, µM, for the others: largest response in the series, negative = inhibition, actives largely listed as inhibitors; 310,000 tested, 3.5% active; AID 1490, 2009;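 also: the enzyme is Sfp with the accession as filed and its product quenches rhodamine fluorescence; 0% = enzyme reaction without inhibitor and -100% = no enzyme wells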
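Sfp 15 nM + cpd, 15 min RT; start w/ rhodamine-CoA 5 uM, BHQ-2-YbbR 12.5 uM (final); 50 mM Hepes pH 7.6, 10 mM MgCl2, 0.01% NP-40, 0.01% BSA; read 525/598 nm at 0 and 30 min.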
HP1b binding inh = HTS for Inhibitors of HP1-beta Chromodomain Interactions with Methylated Histone Tails. AlphaScreen HP1-beta / biotin-H3K9me3 peptide binding. Potency, µM (series often up to 114 µM), inactives show at the top dose activity change, negative = inhibition, actives largely listed as inhibitors. 390,000 tested, 0.56% active. AID 540317, 2011; also: nearly all actives have a fitted effect of over 70% in size
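Compound inhibition of the preformed complex between 50 nM HP1-beta and 50 nM biotinylated H3K9me3 peptide was read by AlphaScreen. Buffer was PBS pH 7.4 with 0.01% Tween-20. Incubations ran 30 min at room temperature, with 10 ug/mL donor/acceptor beads.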
L3MBTL1 inh = qHTS Assay for the Inhibitors of L3MBTL1; 230,000 tested, 0.66% active; AlphaScreen L3MBTL1–H3K9me1 peptide binding; AID 485360, 2010; Potency, µM (highest dose often 57.1 µM), for inactives: at the top dose activity, negative = inhibition, hits mostly inhibitors; also: % is scaled to controls: 0 for no effect and ±100 for the full control effect; nearly all actives have a fitted effect of over 60% in size
Target sequence (Q9Y468 whole entry, looked up): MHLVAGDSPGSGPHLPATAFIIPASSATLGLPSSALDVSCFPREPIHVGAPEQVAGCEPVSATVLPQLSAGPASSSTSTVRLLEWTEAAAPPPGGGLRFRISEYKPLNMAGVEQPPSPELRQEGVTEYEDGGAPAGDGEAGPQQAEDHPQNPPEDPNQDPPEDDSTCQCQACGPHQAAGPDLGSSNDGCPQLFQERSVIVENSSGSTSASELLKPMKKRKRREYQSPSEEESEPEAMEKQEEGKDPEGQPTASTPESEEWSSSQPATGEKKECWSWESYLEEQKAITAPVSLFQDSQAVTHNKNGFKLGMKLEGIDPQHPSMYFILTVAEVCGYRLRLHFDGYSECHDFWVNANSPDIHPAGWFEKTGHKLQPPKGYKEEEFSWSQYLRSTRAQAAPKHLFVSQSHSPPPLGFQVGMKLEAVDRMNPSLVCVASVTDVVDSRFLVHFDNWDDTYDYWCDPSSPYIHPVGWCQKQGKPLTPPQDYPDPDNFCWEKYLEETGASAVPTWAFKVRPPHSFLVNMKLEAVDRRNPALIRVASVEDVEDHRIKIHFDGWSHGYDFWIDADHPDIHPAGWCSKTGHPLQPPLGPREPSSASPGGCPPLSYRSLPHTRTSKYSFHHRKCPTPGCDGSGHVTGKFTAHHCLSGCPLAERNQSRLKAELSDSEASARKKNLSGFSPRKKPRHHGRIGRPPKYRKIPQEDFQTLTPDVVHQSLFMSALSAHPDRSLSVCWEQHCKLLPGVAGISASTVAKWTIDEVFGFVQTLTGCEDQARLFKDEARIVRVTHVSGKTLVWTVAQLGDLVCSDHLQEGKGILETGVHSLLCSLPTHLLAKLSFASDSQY
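L3MBTL1 50 nM + b-AHA-H3(1-15)K9me1 75 nM, 30 min RT; compound added, 30 min RT; streptavidin donor/Ni-chelate acceptor beads 10 ug/mL each final, 30 min RT dark; AlphaScreen read.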
G9a inh = qHTS Assay for Inhibitors of Histone Lysine Methyltransferase G9a; G9a H3K9 monomethylation, AlphaScreen, 2 h; Potency, µM (top dose mostly 102 µM), inactives show at the highest dose activity, negative = inhibition, usual class: inhibitors; Histone-lysine N-methyltransferase EHMT2 (Homo sapiens), Q96KQ7; 350,000 tested, 8.8% active; also: % is scaled to controls: 0 for no effect and ±100 for the full control effect; nearly all actives have a fitted effect of over 75% in size
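AlphaScreen detection with an anti-monomethyl H3K9 antibody quantified product after a 2 h room-temperature reaction containing 500 nM biotinylated H3K9 peptide, 20 µM SAM and 20 nM enzyme, which had been preincubated 15 min with compound.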
JMJD2A Tudor inh = qHTS Assay for Inhibitors of JMJD2A-Tudor Domain; Lysine-specific demethylase 4A (Homo sapiens), O75164; AlphaScreen JMJD2A-Tudor / H3K4me3 peptide binding; Potency, µM (doses to about 114 µM), inactives show at the top dose activity change, negative = inhibition, most hits filed as inhibitors; 390,000 tested, 4.4% active; AID 504339, 2011; also: % is scaled to controls: 0 for no effect and ±100 for the full control effect; nearly all actives have a fitted effect of over 50% in size
Active calls of the source: *; ? = inconclusive; / = not tested or not shown; ! = not active in a repeat; [ ] = dose if it differs, or a comment. Calls follow the shape of the dose curve; as a rule, active = well fitted curve in the direction sought with a large enough effect; inconclusive = small, poorly fitted or top-dose-only effect, or another doubt; inactive = no such curve, though single readings can be large; an effect the other way counts as inactive or inconclusive. Potency is read from the fitted curve at half-maximal effect.

SMILES	BAZ2B inh	Sfp inh	HP1b binding inh	L3MBTL1 inh	G9a inh	JMJD2A Tudor inh
CCOC(=O)C1CCN(Cc2nc3ccccc3c(=O)n2-c2ccc(F)cc2)CC1	-7%	-2%	14%	/	?	-17%
CCOc1cccc(C=Nc2cc(C)cc(C)c2O)c1O	?	-8%	-22%	/	?	18µM*
O=C(O)CN(CCO)CCN(CC(=O)O)CC(=O)O	11%	14%	/	12%	17%	/
[O-]/[N+](=C\c1ccccc1)c1ccc(Br)cc1	?	/	-3%	-15%	9%[2.33 µM]	?
COc1ccc(CNc2ccc3cc(S(=O)(=O)N4CCCCC4)ccc3n2)cc1	-20%	/	30%	/	11µM*	3%
COc1ccccc1N1CCN(c2cc(C)nc3nncn23)CC1	0%	/	33%	/	-6%[59 µM]	-1%
CCOc1ccc(N)cc1OC	?	5%	-18%	-19%	50µM*	?
COc1ccccc1N1N=C(c2ccc([N+](=O)[O-])cc2)CC1c1ccccc1 (stereo unspecified)	11µM*	-3%	?	-3%[2.29 µM]	22%[0.501 µM]	32µM*
Cc1nnc(NC(=O)CSc2nc3ccccc3[nH]2)s1	/	3%	31%	-5%	-19%	-6%
Cc1ccc(N2CC(C(=O)NCCS(=O)(=O)N3CCN(c4ccccc4F)CC3)CC2=O)cc1 (stereo unspecified)	-15%	16%	1%	/	-8%[59 µM]	16µM*!
Cc1ccc(NC(=O)c2ccc3c(O)c(S(=O)(=O)c4ccc(Cl)cc4)c(=O)[nH]c3c2)cc1	-31%	/	38%	/	-3%[59 µM]	-21%
CC(C)CC(=O)Nc1c2c(nn1-c1ccc(F)cc1)CS(=O)C2 (stereo unspecified)	-11%	9%	36%	/	18%[59 µM]	-9%
CCN(Cc1ccccc1)Cc1c(O)ccc2c(=O)c(-c3ccccc3Cl)coc12	0%	/	28%	/	8%[59 µM]	-15%
N#CC1=C(N)NC(SCC(=O)c2ccc(Br)cc2)=C(C#N)C12CCCCC2	?	5%	?	-19%	40µM*	?
COC(=O)c1cccc(Nc2c(-c3cc(Br)ccc3O)nc3nc[nH]n23)c1	-29%	/	10%	/	17%[59 µM]	?
Cc1cc(=O)n2nc(N(C)CC(=O)NCc3ccc(Cl)cc3)sc2n1	3%	/	26%	/	3%[59 µM]	-4%
CCOC(=O)/C(=N\Nc1ncnc2ccccc12)c1ccc(OC)cc1	-32%	-19%	24%	/	10%	-25%
CCOC(=O)CCCCC(=O)c1[nH]c(=O)[nH]c1CSc1nc2ccccc2[nH]1	?	-12%	21%	13µM*	1.6µM*	79µM*
O=[N+]([O-])c1cccc(/C([O-])=C(/C(=S)Nc2cccc3ccccc23)[n+]2ccccc2)c1	-36%	35µM*	?	-27%	5.6µM*	?
Cc1cc(C)cc(C(=O)NCCc2sc(-c3ccc(F)cc3)nc2C)c1	-10%	/	34%	/	-6%[12.7 µM]	1%
Clc1ccc(OCCCn2cncn2)cc1Cl	22µM*	?	-54%	29%	10µM*	8.9µM*
Cc1cc(C)nc(-n2nc(C)c3c2N(Cc2ccccc2F)C(=O)CC3c2ccc(Cl)cc2)n1 (stereo unspecified)	?	/	65%	/	-11%[59 µM]	-27%
O=[N+]([O-])c1cccc(NN=Nc2ccccc2)c1	?	-10%	-11%	/	45µM*	?
Fc1ccc(C2=Nn3c(nnc3-c3ccco3)SC2)cc1	-4%	?	13%	7%	/	3%
Cc1cc(Cl)ccc1NC(=O)CCS(=O)(=O)c1ccc2c(c1)CC(C)N2C(=O)C1CC1 (stereo unspecified)	0%	/	38%	/	?	2%
SMILES	BAZ2B inh	Sfp inh	HP1b binding inh	L3MBTL1 inh	G9a inh	JMJD2A Tudor inh
COc1ccc(S(=O)(=O)N/N=C\c2ccccc2F)cc1	-2%	9%	41%	/	40µM*	-3%
CCC(=O)Nc1ccc(C)cc1-c1nc2ccccc2n(CC(=O)c2ccc(C)cc2)c1=O	-13%	/	42%	/	?	-3%
Cc1ccccc1C(=O)Nc1nc2c(s1)CC(C(C)(C)C)CC2 (stereo unspecified)	7%	/	73%	/	26%[59 µM]	-33%
CC(C)(C)c1ccc(C(=O)Oc2ccc3c(c2)OCC3=O)cc1	6%	-1%	35%	/	50µM*	5%
COc1ccc(CCNC(=O)Cn2nnc3ccccc3c2=O)cc1	12%	-2%	20%	3%	71µM*	-10%
CN(C)c1ncc(C2=C(Cl)C(=O)C(N3CCCC3)=C(Cl)C2=O)s1	/	/	-84%	/	/	11µM*
COc1cnc(-c2ccccn2)nc1N(C)c1ccccc1	20µM*	50µM*	2%	/	?	25µM*
CCc1ccc(OCCCSc2nc(-c3ccc(C(C)(C)C)cc3)nc3cc(=O)[nH]n23)cc1	50µM*	/	-25%	/	12%[59 µM]	25µM*
Nc1ccc(-c2nc3ccccc3o2)cc1	1%	-5%	19%	/	-44%[2.33 µM]	40µM*
Cn1c(=O)c2c(nc(Br)n2C/C=N/NC(N)=S)n(C)c1=O	-5%	50µM*	37%	11%	/	-11%
COc1ccc2nc(NC(=O)CSc3nc(C)cc(C)n3)sc2c1	0%	-5%	30%	/	?	-27%
CCCCNCCOCCOc1ccc(C)cc1Br	?	-7%	-35%	9%	10µM*	3.5µM*
CCOC(=O)c1c(C)[nH]c(C)c1S(=O)(=O)N1CCC(C(=O)Nc2cc(Cl)ccc2OC)CC1	-35%	/	7%	/	-12%[59 µM]	-31%
CCC1CCCCN1C(=O)c1ccc2c(c1)N(Cc1cccc(Cl)c1)C(=O)c1ccccc1S2(=O)=O (stereo unspecified)	-2%	/	11%	/	-23%[59 µM]	-29%
N[C@H](C(=O)O)C1[C@H](C(=O)O)[C@H]1C(=O)O (stereo partly specified)	/	-22%	/	/	/	/
CCC(C(=O)Nc1ccc(C)c(C)c1)n1c(=O)c(C(F)(F)F)nc2ccccc21 (stereo unspecified)	4%	/	10%	/	2%[59 µM]	-6%
COc1ccc2[nH]c(I)c(CCNC(C)=O)c2c1	/	11%	/	/	/	/
COc1ccc(-n2cc(-c3ccc(OC)c(OC)c3)[nH]c2=S)cc1	1%	45µM*	?	/	0.89µM*	3.2µM*
Cc1ccccc1-c1noc(-c2ccc(N3CCCC3)c([N+](=O)[O-])c2)n1	-2%	/	45%	/	?	-9%
CCOC(=O)c1sc2nc3n(c(=O)c2c1C)CCC(C)CC3 (stereo unspecified)	11%	22µM*	-10%	/	10µM*	-13%
CCOc1ccc(CCNC(=O)Cn2ncc3c(=O)oc4ccc(C)cc4c32)cc1	-9%	/	23%	/	6%[59 µM]	-16%
CC[n+]1c(C)cc(C)n1-c1ccccc1	/	9%	27%	/	50µM*	?
